In the antibiotic and cytotoxicity screens of Wong et al. (2023) one finds cytotoxicity call data, which are given here for 60 compounds.

Out of some 39,000 compounds screened, about 3,300 (8.5%) were called active. This excerpt belongs to a sample that is enriched for actives.

The assay relates to HepG2. Nature of the assay: cytotoxicity call (relative viability < 0.9). Conditions: 10 µM.
For `Cc1noc(C)c1NC(=O)N(C)C[C@@H]1Oc2ncc(C#CCN(C)C)cc2C(=O)N([C@H](C)CO)C[C@H]1C`, the cytotoxicity call was “inactive”.

Turning to `C[C@@H]1CCCCO[C@H](CN(C)C(=O)Nc2ccc(C(F)(F)F)cc2)[C@@H](C)CN([C@H](C)CO)C(=O)c2cc(NS(=O)(=O)c3cccs3)ccc2O1`, the cytotoxicity call was “inactive”.

Take `COc1cccc(NC(=O)N(C)C[C@@H]2Oc3cc(C#Cc4ccncc4)ccc3S(=O)(=O)N([C@H](C)CO)C[C@H]2C)c1`: the cytotoxicity call was “active”.

As to `C[C@H]1CN([C@@H](C)CO)C(=O)c2cccc(NC(=O)C3CCCCC3)c2O[C@H]1CN(C)Cc1ccc(Cl)c(Cl)c1`, the cytotoxicity call was “inactive”.

For the compound `COc1ccc(NC(=O)Nc2cccc3c2O[C@H](CN(C)Cc2ccc(C(F)(F)F)cc2)[C@@H](C)CN([C@@H](C)CO)C3=O)cc1`, the cytotoxicity call was “inactive”.

On to `CN(C)c1nc(NCCO)c2cnn(C)c2n1`, for which the cytotoxicity call is “inactive”.

For `C[C@H](CO)N1C[C@H](C)[C@H](CN(C)Cc2ccc(Oc3ccccc3)cc2)Oc2ccc(NC(=O)CCCCCC(=O)Nc3ccccc3N)cc2CC1=O`, the cytotoxicity call was “inactive”.

As for `O=C1O[C@@H](c2ccccc2)[C@@H](c2ccccc2)N2[C@@H](c3ccc(OCCO)cc3)[C@]3(C(=O)Nc4ccc(C#CC5=CCCCC5)cc43)[C@@H](C(=O)NC[C@H](O)c3ccccc3)[C@H]12`, the cytotoxicity call is “active”.

As to `O=C(C[C@H]1C[C@@H]2c3cc(NC(=O)NC4CCCC4)ccc3O[C@@H]2[C@@H](CO)O1)NCc1ccc(-c2ccccc2)cc1`, the cytotoxicity call was “active”.

In the case of `CCc1c(O)cc(O)c(C(=O)c2ccc(OCCN3CCOCC3)c(OC)c2)c1CC(=O)N(CCOC)CCOC`, the cytotoxicity call is “active”.

For the compound `COCC(=O)N1CC[C@]2(CC1)CN([C@H](CO)c1c2c2ccc(cc2n1C)OC)C(=O)CN1CCOCC1`, the cytotoxicity call was “inactive”.

Consider `C[C@@H]1CCCCO[C@H](CN(C)CC2CCCCC2)[C@@H](C)CN([C@H](C)CO)C(=O)c2cc(NC(=O)Nc3ccc4c(c3)OCO4)ccc2O1`, for which the cytotoxicity call was “inactive”.

For `Cc1noc(C)c1NC(=O)Nc1ccc2c(c1)C(=O)N([C@@H](C)CO)C[C@H](C)[C@@H](CN(C)C(=O)C1CCCCC1)OCCCC[C@@H](C)O2`, the cytotoxicity call is “inactive”.

`CCO[C@H]1[C@H]2CC[C@@H]1N(C(=O)N(C)C)CCO2`: the cytotoxicity call was “inactive”.

Regarding `C[C@H]1CCCCO[C@@H](CN(C)CC2CCCCC2)[C@@H](C)CN([C@@H](C)CO)C(=O)c2cc(NC(=O)Nc3cccc4ccccc34)ccc2O1`, the cytotoxicity call was “active”.

In the case of `COc1ccc(NC(=O)N(C)C[C@H]2Oc3ncc(C#C[C@H](C)O)cc3C(=O)N([C@@H](C)CO)C[C@H]2C)cc1`, the cytotoxicity call is “inactive”.

Regarding `CCOC(=O)N(C)C[C@H]1OCc2cn(nn2)CCCC(=O)N([C@@H](C)CO)C[C@H]1C`, the cytotoxicity call is “inactive”.

On to `N[C@@H]1CC[C@@H](CCn2cc(-c3ccccn3)nn2)O[C@H]1CO`, for which the cytotoxicity call was “inactive”.

As for `Cc1cccc(N2C[C@@H](CN)OC2=O)c1`, the cytotoxicity call is “inactive”.

Take `COCC#Cc1cnc2c(c1)C(=O)N([C@@H](C)CO)C[C@H](C)[C@H](CN(C)S(=O)(=O)c1cn(C)cn1)O2`: the cytotoxicity call is “inactive”.

Regarding `C[C@@H]1CN([C@@H](C)CO)C(=O)Cc2cc(NC(=O)C3CCCCC3)ccc2O[C@H]1CN(C)Cc1ccc(Oc2ccccc2)cc1`, the cytotoxicity call is “inactive”.

For the compound `C[C@@H]1CCCCO[C@@H](CN(C)C(=O)Nc2cccc3ccccc23)[C@@H](C)CN([C@H](C)CO)C(=O)c2cc(NS(=O)(=O)c3ccc(F)cc3)ccc2O1`, the cytotoxicity call was “inactive”.

On to `O=C1CN(S(=O)(=O)Cc2ccccc2)C[C@H]2[C@@H](c3ccc(C#Cc4cccc(F)c4)cc3)[C@@H](CO)N12`, for which the cytotoxicity call was “inactive”.

On to `COC[C@H]1CCCNC1`, for which the cytotoxicity call was “inactive”.

For the compound `C[C@H](NC(=O)C[C@@H]1CC[C@H](NC(=O)CN2CCOCC2)[C@@H](CO)O1)c1ccccc1`, the cytotoxicity call is “inactive”.

Turning to `COc1ccc(NC(=O)Nc2ccc3c(c2)C(=O)N([C@H](C)CO)C[C@H](C)[C@@H](CN(C)Cc2ccc(Cl)c(Cl)c2)O3)cc1`, the cytotoxicity call is “inactive”.

In the case of `CC(=O)NCCCC[C@@H]1NC(=O)[C@@H]2C[C@H](C(=O)NCCCCCCN(C)C)[C@H](c3ccc(O)cc3)N2C1=O`, the cytotoxicity call was “inactive”.

Take `C[C@@H]1CCCCO[C@@H](CN(C)S(=O)(=O)c2ccc(Cl)cc2)[C@@H](C)CN([C@@H](C)CO)C(=O)c2cc(NC(=O)Nc3cccc4ccccc34)ccc2O1`: the cytotoxicity call is “active”.

As for `CC(C)NC(=O)N(C)C[C@@H]1Oc2ccc(NC(=O)C3CCCCC3)cc2CC(=O)N([C@@H](C)CO)C[C@H]1C`, the cytotoxicity call is “inactive”.

As for `Cc1noc(C)c1NC(=O)Nc1ccc2c(c1)CC(=O)N([C@@H](C)CO)C[C@H](C)[C@@H](CN(C)C(=O)NC(C)C)O2`, the cytotoxicity call is “inactive”.

Consider `C[C@@H]1CN([C@H](C)CO)C(=O)c2cccc(NC(=O)c3ccncc3)c2O[C@H]1CN(C)S(=O)(=O)c1cn(C)cn1`, for which the cytotoxicity call was “inactive”.

As to `C[C@H](CO)N1C[C@H](C)[C@H](CN(C)C(=O)Nc2ccc(N3CCCCC3)cc2)OCc2cnnn2CCCC1=O`, the cytotoxicity call is “inactive”.

`CCCC1CCC(c2ccc(OC(=O)c3ccco3)cc2)CC1` (stereo not given): the cytotoxicity call is “inactive”.

As to `CN(C)CC(=O)N[C@H]1C=C[C@@H](CC(=O)NCCN2CCCCC2)O[C@@H]1CO`, the cytotoxicity call was “active”.

Regarding `CCS(=O)(=O)N1CC[C@]2(CC1)CN([C@H](CO)c1[nH]c3cc(ccc3c12)OC)S(=O)(=O)c1cn(cn1)C`, the cytotoxicity call was “inactive”.

As for `COC(=O)[C@@H]1C[C@H](C#N)N[C@@H]1c1ccccn1`, the cytotoxicity call is “inactive”.

For `C[C@@H]1CN([C@H](C)CO)S(=O)(=O)c2ccc(C#C[C@@H](C)O)cc2O[C@H]1CN(C)C(=O)C1CCCCC1`, the cytotoxicity call is “inactive”.

`CCn1nnnc1NCc1cccn1C`: the cytotoxicity call was “inactive”.

For `C[C@H]1CN([C@@H](C)CO)C(=O)Cc2cc(NC(=O)Nc3ccc(C(F)(F)F)cc3)ccc2O[C@@H]1CN(C)Cc1ccc(C(F)(F)F)cc1`, the cytotoxicity call is “inactive”.

As to `C[C@@H]1CCCCO[C@@H](CN(C)C(=O)Nc2ccc3c(c2)OCO3)[C@@H](C)CN([C@@H](C)CO)C(=O)c2cc(NC(=O)Nc3ccc4c(c3)OCO4)ccc2O1`, the cytotoxicity call is “inactive”.

Turning to `C[C@@H]1CN([C@H](C)CO)C(=O)Cc2cc(NC(=O)Nc3cccc4ccccc34)ccc2O[C@@H]1CN(C)C(=O)NC1CCCCC1`, the cytotoxicity call was “inactive”.

With `CCOC(=O)C1=C(C)NC(C)=C(C(=O)OC)C1c1cccc([N+](=O)[O-])c1` (stereo not given), the cytotoxicity call was “inactive”.

Regarding `O=C1C(CCS(=O)c2ccccc2)C(=O)N(c2ccccc2)N1c1ccccc1` (stereo not given), the cytotoxicity call is “inactive”.

Consider `Cc1ccc(S(=O)(=O)Nc2ccc3c(c2)C(=O)N([C@@H](C)CO)C[C@H](C)[C@@H](CN(C)S(=O)(=O)c2ccc(Cl)cc2)OCCCC[C@H](C)O3)cc1`, for which the cytotoxicity call is “active”.

As to `C[C@H]1CN([C@@H](C)CO)S(=O)(=O)c2ccc(-c3cncnc3)cc2O[C@H]1CN(C)C(=O)Cc1ccccc1`, the cytotoxicity call is “inactive”.

For `CC(O)C1C(=O)N2C(C(=O)O)=C(SC3CNC(C(=O)N(C)C)C3)C(C)C12` (stereo not given), the cytotoxicity call was “inactive”.

As for `C[C@H]1CN([C@@H](C)CO)C(=O)Cc2cc(NC(=O)Nc3ccc(F)cc3)ccc2O[C@@H]1CN(C)Cc1ccc(C(F)(F)F)cc1`, the cytotoxicity call was “inactive”.

`CCS(=O)(=O)N1C[C@]2(CCN(CC2)Cc2cccc(c2)OC)c2c(n(c3cc(ccc23)OC)C)[C@@H]1CO`: the cytotoxicity call was “inactive”.

As to `CCCCCOc1ccc(-c2cc(-c3ccc(C(=O)N[C@H]4C[C@@H](O)[C@@H](O)NC(=O)[C@H]5[C@@H](O)[C@@H](C)CN5C(=O)[C@H]([C@@H](O)CC(N)=O)NC(=O)[C@H]([C@@H](O)[C@@H](O)c5ccc(O)c(OS(=O)(=O)O)c5)NC(=O)[C@H]5C[C@@H](O)CN5C(=O)[C@H]([C@@H](C)O)NC4=O)cc3)no2)cc1`, the cytotoxicity call is “inactive”.

Take `C[C@@H]1CCCCO[C@H](CN(C)C(=O)Cc2ccccc2)[C@H](C)CN([C@H](C)CO)C(=O)c2cc(NC(=O)CCC(F)(F)F)ccc2O1`: the cytotoxicity call was “inactive”.

For the compound `CN(C)c1nc2c([nH]1)c(=O)[nH]c(=O)n2C`, the cytotoxicity call is “inactive”.

`C[C@H](CO)N1C[C@H](C)[C@@H](CN(C)S(=O)(=O)c2ccc(Cl)cc2)Oc2ccc(NC(=O)C3CC3)cc2CC1=O`: the cytotoxicity call is “inactive”.

Turning to `C[C@@H]1CN([C@@H](C)CO)C(=O)c2cc(NC(=O)c3ccccc3)ccc2O[C@@H](C)CCCCO[C@H]1CN(C)S(=O)(=O)c1ccc(Cl)cc1`, the cytotoxicity call was “active”.

Take `O=C(C[C@H]1C[C@@H]2c3cc(NC(=O)c4ccc5c(c4)OCO5)ccc3O[C@@H]2[C@H](CO)O1)NCc1cccnc1`: the cytotoxicity call is “inactive”.

Turning to `CC(C)Cn1cnc2ccccc21`, the cytotoxicity call is “inactive”.

Turning to `Cc1noc(C)c1S(=O)(=O)Nc1ccc2c(c1)C(=O)N([C@H](C)CO)C[C@H](C)[C@H](CN(C)S(=O)(=O)c1ccc(Cl)cc1)O2`, the cytotoxicity call is “inactive”.

With `NCCn1cccn1`, the cytotoxicity call was “inactive”.

Consider `COc1ccccc1CNC(=O)C[C@H]1C[C@@H]2c3cc(NC(=O)Nc4ccc(C(F)(F)F)cc4)ccc3O[C@@H]2[C@@H](CO)O1`, for which the cytotoxicity call was “inactive”.

In the case of `CC(CN1c2ccccc2Sc2ccccc21)N(C)C.Cl` (stereo not given), the cytotoxicity call was “active”.

Consider `C[C@@H]1CCCCO[C@H](CN(C)Cc2ccccc2)[C@H](C)CN([C@@H](C)CO)C(=O)c2cc(NC(=O)Nc3ccc(F)cc3)ccc2O1`, for which the cytotoxicity call is “active”.
